# NS1 function inh = blocks influenza NS1 protein function; hit rate 0.4% among 270,000; Potency, µM (titrated, usually from 46.1 µM), for inactives: top-dose activity, positive = more growth; calls by dose curve; note: potency is the fitted concentration of half-maximal effect; actives are rising curves; nearly all actives have a fitted effect of over 50% in size
#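 Growth recovery, yeast-based: influenza A NS1 expressed in S. cerevisiae causes slow growth, and suppressors are detected by OD600. The parent strain without NS1 is used as positive control.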
# Pf growth 96h = P. falciparum growth inhibition at 96 hours | P. falciparum luciferase reporter growth, 96 h | Potency, µM (titrated, usually from 28.7 µM), inactives show top-dose activity change, negative = inhibition, hits mostly inhibitors | hit rate 6.9% among 320,000; note: potency is the fitted concentration of half-maximal effect; % is set by controls: 0 for no effect and ±100 for the full control effect
#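 P. falciparum expressing integrated firefly luciferase grown in erythrocytes (2% hematocrit, 0.05% parasitemia final) with compounds for 96 hours at 37 C, 5% CO2. Growth inhibition read as loss of luminescence after adding luciferase detection reagent.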
# Giardia FBPA inh = blocks Giardia fructose-bisphosphate aldolase activity; purified Giardia FBPA; Potency, µM (highest dose often 59.6 µM), for the others: top-dose activity, negative = inhibition, hits mostly inhibitors; hit rate 0.71% among 290,000; AID 2451; note: potency is the fitted concentration of half-maximal effect; % is set by controls: 0 for no effect and ±100 for the full control effect; nearly all actives have a fitted effect of over 55% in size
# Target sequence (A8B2U2 whole entry, looked up): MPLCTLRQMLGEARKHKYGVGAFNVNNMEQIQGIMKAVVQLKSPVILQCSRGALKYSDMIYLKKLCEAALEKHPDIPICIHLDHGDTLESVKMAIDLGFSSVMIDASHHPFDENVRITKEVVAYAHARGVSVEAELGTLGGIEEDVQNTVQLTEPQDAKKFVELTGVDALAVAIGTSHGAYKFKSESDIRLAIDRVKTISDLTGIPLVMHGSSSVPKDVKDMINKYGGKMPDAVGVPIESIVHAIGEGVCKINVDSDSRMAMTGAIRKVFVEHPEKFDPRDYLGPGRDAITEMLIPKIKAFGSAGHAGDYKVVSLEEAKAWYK
#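 Giardia FBPA (40 nM reagent) was preincubated 10 min at RT with compound (up to 57.5 uM final), then substrate plus GAPDH/TPI/NAD/arsenate coupling system with diaphorase/resazurin was added; resorufin fluorescence (525/598 nm) was read after 20 min.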
# Pf growth 48h = inhibits P. falciparum growth in the first generation, 48 h | P. falciparum luciferase growth in erythrocytes, 48 h | Potency, µM (series often up to 28.7 µM), inactives show top-dose activity change, negative = inhibition, actives largely listed as inhibitors | hit rate 5.9% among 310,000 | AID 504832; note: potency is the fitted concentration of half-maximal effect; % is set by controls: 0 for no effect and ±100 for the full control effect
#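 In quantitative HTS format, infected erythrocytes bearing luciferase-reporter parasites were treated for a single generation at 37 C. Luminescence after adding detection reagent served as the growth measure.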
# Shiga inhibitor = inhibitors of Shiga toxin in Vero cells; inhibition, % at 38.7 µM; Vero cells, Shiga toxin protein synthesis inhibition reporter; hit rate 9.2% among 290,000; in the data active = inhibition mostly above about 28%, no sharp cut-off; inactive = mostly below about 43%; note: 0% is about no effect
# CHX counter = affects cycloheximide protein synthesis inhibition readout, counter-screen | hit rate 12% among 300,000 | cell reporter, cycloheximide protein synthesis inhibition counterscreen | max response, % | AID 2314; in the data active = max response mostly above about 13%, no sharp cut-off; inactive = mostly below about 14%; note: read at 38.3 µM for the half of the compounds with a filed dose; 0% is about no effect
# * = called active by the depositor; i = inactive; ? = inconclusive; . = no result shown; ! = not confirmed by another sample; [ ] = another dose, or the depositor's remark. In the library only some 21% were active in any assay of this set; here they are far more common. Unless noted, calls come from the whole dose curve; as a rule, active = well fitted curve in the direction sought with a large enough effect; inconclusive = small, poorly fitted or top-dose-only effect, or another doubt; inactive = no such curve, though single readings can be large; an effect the other way counts as inactive or inconclusive.
SMILES,NS1 function inh,Pf growth 96h,Giardia FBPA inh,Pf growth 48h,Shiga inhibitor,CHX counter
Brc1ccc(-c2ncc(-c3ccccc3)cn2)cc1,5.1%,?,13.5%,.,135.9*,45.8*
CCn1cc(Cl)c(C(=O)Nc2cccc(CN3CCOCC3)c2)n1,13.3%,-5.1%,.,33.1%,14.3,16.0
O=C(COc1ccc(Cl)cc1Cl)N1CCNC1=O,.,?,.,22.4%,.,.
COc1ccc(C2=NN(CCC(=O)NCc3cccs3)C(=O)CC2)cc1,.,?,3.5%,4.0%,-5.7,-1.2
Cc1ncc(CO)c2c1Oc1nc(-c3ccccc3F)nc(SCC(=O)N(C)c3ccccc3)c1C2,?,-16.5%,.,-14.7%,-9.2,-2.9
Cc1ccccc1OCC(O)CN1CCN(CC(O)COc2ccccc2C)CC1 (stereo not given),.,1.47µM*,-0.3%,?,20.1,-1.9
Cc1ccc2cc(CN(C(=O)c3cccnc3)C(C)C)c(=O)[nH]c2c1,-6.2%,?,1.6%,11.7µM*,-13.1,-1.5
CCOC(=O)C1(CCCc2ccccc2)CCN(C(=O)C2=C(C)OCCO2)CC1,-11.0%,12.9%,-0.4%,?,13.2,-0.4
C=C1c2ccccc2O[C@H](C(=O)OCC)[C@@H]1CCC(C)C (tested in a mixture with another compound),.,.,-3.6%[89.2 µM],.,i,8.7
CCc1cc2c(-c3ccccc3)cc(=O)oc2c(CN2CCOCC2)c1O,-112.8%,.,2.6%,?,-6.1,-7.4
O=C(NCCc1ccccc1Cl)C1CCC(=O)N(C2CCCCCC2)C1 (stereo not given),-7.7%,7.1%,14.5%,9.2%,-1.3,19.3
CCNc1ncc2nc(-c3ccc(OC)cc3)c(=O)n(CCOC)c2n1,.,.,6.0%,.,.,.
Cc1ccc(C(=O)Nc2nnc(NC(=S)Nc3ccccc3)s2)cc1,3.0%,31.8%,2.2%,-23.0%,19.3,3.1
Cc1cc(C(=O)N/N=C/c2cccc3ccccc23)c(C)o1,-11.5%,?,-2.9%,38.5%,41.5,29.5*
COc1cccc(N=Nc2ccc3cccnc3c2O)c1,-94.2%,?,?,.,62.3*,29.7*
CC(=O)NCCC1CCN(C(=O)C2CCC(=O)N(C3CCCC3)C2)CC1 (stereo not given),9.9%,?,.,8.2%,-4.6,18.1
CC(=O)c1cccc(S(=O)(=O)N2CCCC(c3nc4c(nnn4Cc4cccc(Cl)c4)c(=O)[nH]3)C2)c1 (stereo not given),4.3%,8.28µM*,6.6%,7.38µM*,-3.0,-3.1
Cc1ccc(C(O)P(=O)(OCCC(C)C)c2ccc(N(C)C)cc2)cc1 (stereo not given),3.7%,?,14.8%,11.7µM*,-7.8,-6.7
O=C(O)P(=O)(O)O,.,?,2.6%,-3.2%,.,.
Cc1ccc(Cl)c2c1NC(=O)C2(O)CC(=O)c1ccccc1O (stereo not given),0.7%,9.28µM*,-4.5%,-28.2%,14.9,-5.0
COC(=O)c1cc(NC(=O)CN2C(=O)C(=O)N(C3CCCC3)C2=O)cc(C(=O)OC)c1,.,-13.7%,.,4.2%,.,.
Cc1cccc2c1N(CCOc1ccc(C(C)(C)C)cc1)C(=O)C2=O,14.0%,23.4%,-10.7%,10.4µM*,-8.0,-2.3
Cc1ccnc(NS(=O)(=O)c2ccc(NC(=O)C3CCCCC3C(=O)O)cc2)n1 (stereo not given),-9.2%,2.94µM*,-0.7%,27.0%,22.0,-3.0
CCOc1ccc(-c2nn(-c3ccccc3)cc2/C=C(\C#N)S(=O)(=O)c2ccccc2)cc1C,-12.0%,338.2%,.,?,2.7,-0.1
Cc1ccc(NC(=S)NC(=O)C2CC2)cc1Cl,-22.2%,9.28µM*,.,-25.6%,52.9*,28.1*
SMILES,NS1 function inh,Pf growth 96h,Giardia FBPA inh,Pf growth 48h,Shiga inhibitor,CHX counter
CCN(CC(=O)Nc1c(F)cccc1F)C(=O)Cc1csc(-c2ccc(OC)c(OC)c2)n1,.,-5.0%,.,-0.4%,.,.
COC(=O)[C@@]1(Cc2ccc(F)cc2)[C@H]2c3cc(C(=O)N4CCCC4)n(CCSCCO)c3C[C@H]2CN1C(=O)c1ccccc1,.,.,3.1%,.,.,.
CC(C)N1CCC(N2CCN(Cc3ccc(-c4ccccc4Cl)o3)CC2CCO)CC1 (stereo not given),1.5%,-0.4%,?,-10.5%,-7.6,-1.5
NC(=O)c1ccsc1NC(=O)c1nc(-c2ccccc2)n(-c2ccccc2)n1,?,7.38µM*,-10.6%,7.38µM*,22.8,9.5
O=C(O)CC/C(=N\NC(=O)CNC(=O)c1cccc(Cl)c1)c1ccccc1,.,5.4%,5.4%,-10.5%,-2.4,11.3
COc1cc2c(cc1OC)C(c1cc(OC)c(OC)cc1[N+](=O)[O-])N(C(C)=O)CC2 (stereo not given),2.7%,0.1%,-5.3%,14.2%,16.3,1.8
O=C(N/N=C/C(Br)=C/c1ccccc1)c1ccc([N+](=O)[O-])cc1,-6.4%,18.2%,3.0%,-7.7%,4.0,11.3
Cc1ccc2nc(SCC(=O)NCc3ccc4c(c3)OCO4)nc(=O)n2c1,.,?,.,52.3%,.,.
Cc1csc(NC(=O)C2CCN(S(=O)(=O)c3ccc4c(c3)oc(=O)n4C)CC2)n1,4.9%,3.29µM*,1.9%,.,-18.6,-7.2
O=C(NCC(O)CO)c1csc(Nc2cccc3ccccc23)n1 (stereo not given),7.6%,1.0%,-2.3%,-27.2%,.,-2.3
COC(=O)[C@@]1(Cc2ccccc2)[C@H]2c3cc(C(=O)N4CCCC4)n(CCc4ccccn4)c3C[C@H]2CN1C(=O)c1ccccc1,.,.,-3.1%,.,.,.
CCCCOc1ncnc2c1[nH]c1ccc(F)cc12,-48.9%,0.0%,1.1%,23.1%,50.0*,33.6*
CSc1ncnc2c1ccn2CC(=O)Nc1ccc(C)c(C)c1,.,31.8%,.,26.2%,.,.
CCCCN(CC)c1nc(N)c(C#N)c(CC#N)c1C#N,7.6%,3.29µM*,?,.,-12.1,-0.3
COC(=O)/C(=C\Nc1ccccc1N)c1ncc(C(F)(F)F)cc1Cl,-3.0%,-18.6%,1.8%,.,100.5*,67.9*
CN(CC(=O)Nc1ccccc1C(F)(F)F)C(=O)C1=COCCO1,.,-15.6%,.,31.7%,.,.
CC(=O)Nc1ncc(Cc2cccc(Cl)c2Cl)s1,0.3%,14.7%,3.6%,-14.8%,21.9,3.9
O=C(NCCCN1CCCC1)c1ccc2c(c1)N(Cc1ccccc1F)C(=O)c1ccccc1S2(=O)=O,2.3%,-17.7%,.,10.4µM*,20.0,3.3
O=C(Nc1ccccc1)c1ccc(NCC2CCCO2)c([N+](=O)[O-])c1 (stereo not given),-5.3%,?,2.3%,42.4%,99.5*,68.2*
O=C(NCc1cccs1)C1CC1,3.9%,-4.9%,3.1%,-39.1%,13.5,13.5

# Bioassay records (PubChem BioAssay)
